Bioassay records from PubChem.
HT1080-NT tox = kills 2HG-producing HT-1080-NT fibrosarcoma cells; HT-1080-NT fibrosarcoma viability, CellTiter-Glo ATP luminescence, 48 h; Potency, µM (highest dose often 46.1 µM), for inactives: top-dose activity, negative = less viability, most hits filed as cytotoxic; 1.6% of 360,000 active; AID 686970;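 also: NT is the 2HG producing partner of a matched IDH1 knockdown line; potency is read from the fitted curve at half-maximal effect; 0% = DMSO-treated cells and -100% = media-only wells without cells; nearly all actives have a fitted effect of over 55% in size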
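Compounds were tested in concentration-response format on HT-1080-NT cells for 48 hours at 37 degrees C. Cell viability came from CellTiter-Glo luminescence; curves were classified by r2, response magnitude and activity.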
HT1080 IDH1KD tx = HT-1080 IDH1 knockdown cell toxicity (counter line) | HT-1080 IDH1 knockdown viability, ATP luminescence, 48 h | Potency, µM (titrated, usually from 46.1 µM), inactives show at the top dose activity, negative = toxicity, usual class: cytotoxic | 2% of 360,000 active | AID 686971;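 also: potency is read from the fitted curve at half-maximal effect; 0% = DMSO wells and -100% = cell-free medium wells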
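Viability of IDH1-knockdown HT-1080 fibrosarcoma cells was assessed by CellTiter-Glo after 48 h at 37 °C with titrated compound; concentration-effect curves were classified by fit quality and response size.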
ALOX12 inh = inhibitors of human 12S-lipoxygenase ALOX12; P18054; purified 12hLO, xylenol orange hydroperoxide absorbance; Potency, µM (doses to about 108 µM), for inactives: top-dose activity change, negative = inhibition, most hits filed as inhibitors; 1.1% of 580,000 active; also: potency is read from the fitted curve at half-maximal effect
Target sequence (P18054 whole entry, looked up): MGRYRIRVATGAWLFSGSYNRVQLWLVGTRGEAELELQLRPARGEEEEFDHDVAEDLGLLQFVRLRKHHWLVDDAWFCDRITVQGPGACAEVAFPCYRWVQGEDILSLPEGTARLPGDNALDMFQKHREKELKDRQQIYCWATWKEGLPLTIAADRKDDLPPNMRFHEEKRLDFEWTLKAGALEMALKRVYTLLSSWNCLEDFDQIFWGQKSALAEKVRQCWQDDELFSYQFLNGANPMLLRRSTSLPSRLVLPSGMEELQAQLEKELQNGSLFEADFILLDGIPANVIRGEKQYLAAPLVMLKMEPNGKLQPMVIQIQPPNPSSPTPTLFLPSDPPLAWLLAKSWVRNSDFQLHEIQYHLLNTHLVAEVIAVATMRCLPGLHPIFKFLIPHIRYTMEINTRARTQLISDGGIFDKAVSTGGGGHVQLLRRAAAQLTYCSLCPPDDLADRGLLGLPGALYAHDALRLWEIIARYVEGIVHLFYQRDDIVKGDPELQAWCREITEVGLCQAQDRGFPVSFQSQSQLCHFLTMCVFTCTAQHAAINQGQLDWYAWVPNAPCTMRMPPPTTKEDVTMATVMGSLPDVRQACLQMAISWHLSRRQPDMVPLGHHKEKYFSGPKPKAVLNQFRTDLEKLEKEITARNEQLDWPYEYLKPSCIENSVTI
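Hydroperoxide product was detected by ferrous iron/xylenol orange as the 573 to 405 nm absorbance ratio. Arachidonic acid at 40 uM (final) was turned over for 30 min at room temperature by 150 nM human 12hLO, pH 7.0 Hepes buffer, after 15 min compound preincubation.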
TDP1 cell noCPT = qHTS for Inhibitors of human tyrosyl-DNA phosphodiesterase 1 (TDP1): qHTS in cells in absence of CPT; DT40 Tdp1-/- hTDP1 cells, no CPT, ATP luminescence, 48 h; AID 686978, 2013; 15% of 420,000 active; Potency, µM (doses to about 46.2 µM), for inactives: top-dose activity change, negative = growth inhibition, most hits filed as inhibitors; also: potency is read from the fitted curve at half-maximal effect; nearly all actives have a fitted effect of over 55% in size
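A cellular qHTS used chicken DT40 cells lacking endogenous Tdp1 but carrying stably transfected human TDP1. Compounds were applied without camptothecin, and cell growth kinetics were judged by ATP-dependent luminescence after ≥48 hr.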
DT40 TDP1 CPT = growth inhibition of DT40 Tdp1-/-;hTDP1 cells with camptothecin (screen for TDP1 inhibitors); chicken DT40 Tdp1-/-;hTDP1 cells + 20 nM CPT, ATP luminescence, 48 h; Potency, µM (series often up to 46.2 µM), without a hit: top-dose activity change, negative = growth inhibition, actives largely listed as inhibitors; 12% of 420,000 active; AID 686979; also: potency is read from the fitted curve at half-maximal effect; nearly all actives have a fitted effect of over 55% in size
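Cell growth measured by CellTiter-Glo luminescence after a minimum 48 h, 37 C compound exposure with 20 nM CPT in Tdp1-knockout DT40 cells stably expressing hTDP1, seeded 400/well; qHTS titration format.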
IL-1B inflam inh = blocks inflammasome-driven IL-1 beta release | activity change, % at 57.5 µM | AID 743279 | THP-1 LPS/ATP IL-1B secretion, AlphaLISA, 16 h; hits give low values | 4.7% of 360,000 active; in the data active = activity change below about -50%; inconclusive = mostly about -30% to -49%
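Secreted IL-1B measured by AlphaLISA bead assay after 16 h compound exposure of THP-1 cells; compounds (final up to 57.5 uM) added 1 h before LPS (250 ng/mL) and ATP (1.25 mM) stimulation; lower signal means less secretion.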
* = called active by the depositor; u = inconclusive; x = no result shown; [ ] = another dose, or the depositor's remark. The full list was thinned out, with hits kept by preference. Unless noted, calls follow the shape of the dose curve; as a rule, active = well fitted curve in the direction sought with a large enough effect; inconclusive = small, poorly fitted or top-dose-only effect, or another doubt; inactive = no such curve, though single readings can be large; an effect the other way counts as inactive or inconclusive. Unless noted, % is scaled to controls: 0 for no effect and ±100 for the full control effect.

SMILES	HT1080-NT tox	HT1080 IDH1KD tx	ALOX12 inh	TDP1 cell noCPT	DT40 TDP1 CPT	IL-1B inflam inh
COc1ccc(-n2nnnc2C(c2ccnc3ccccc23)N2CCC(n3c(=O)[nH]c4ccccc43)CC2)cc1 (stereo not drawn)	u	u	u	u	u	-29
COc1ccccc1Cc1c(-c2ccc(F)cc2)nc2cc(C)c(Br)c(C)n12	-13%	-22%	-12%	23µM*	u	26
Cc1noc(C)c1COc1ccc(CC(=O)N2CCN(CC(=O)N3CCOCC3)CC2)cc1	x	x	-37%	x	x	x
C=CCn1c(O)c(C(C)=Nc2ccc(C(=O)OCC)cc2)c(=O)[nH]c1=O	0%	u	5.6µM*	u	-23%	36
COC(=O)C1=CO[C@@H](C)[C@@H]2CN3CC[C@]4(C(=O)Nc5c4ccc(OC)c5OC)[C@H]3C[C@H]12	x	x	10%	-7%[9.04 µM]	8%[9.04 µM]	x
COc1cccc(CNCC(O)(c2ccc(Cl)cc2)c2ccc(Cl)cc2)c1	u	u	-2%	23µM*	23µM*	-57*
Cc1cccc(N2C(=O)/C(=C/c3ccc(N4CCN(C)CC4)o3)C(=O)NC2=S)c1C	-5%	-7%	45µM*	-28%	-12%	2
CC(=O)OC1CC(OC2C(O)CC(OC3C(O)CC(OC4CCC5(C)C(CCC6C5CCC5(C)C(C7=CC(=O)OC7)C(O)CC65O)C4)OC3C)OC2C)OC(C)C1OC1OC(CO)C(O)C(O)C1O (stereo not drawn)	0.65µM*	1.3µM*	14%	1.8µM*	1.5µM*	-80*
COC(=O)C(O)C(O)(CCC(C)C)C(=O)OC1C(OC)=CC23CCCN2CCc2cc4c(cc2C13)OCO4 (stereo not drawn)	x	x	12%	x	x	x
O=C(N/N=C/c1c(O)n(Cc2ccco2)c(=O)[nH]c1=O)c1ccccc1O	17%	13%	u	-1%	4%	5
O=C(Oc1ccccc1)N1CCC[C@@]2(CCN(Cc3ccccc3)C2)C1	x	x	7%[57.4 µM]	-28%	-3%	x
COC(=O)C1=C(c2ccccc2)C[C@@H]2CC[C@H]1N2C(=O)NC1CC1	-1%	-4%	-3%	x	-12%	5
CC(Cc1cccc(Cl)c1)NC(=O)CCCNC(=O)C1CC1 (stereo not drawn)	x	x	2%	x	x	x
O=c1[nH]c(CN2CC=C(c3ccccc3)CC2)nc2cc(C(F)(F)F)ccc12	-7%	-1%	488%	u	u	25
CCOCCCNC(=O)CCl	x	x	-3%	x	x	x
CC(=O)Nc1ccc(NC(=O)C(C)OC(=O)c2cn(C)c3ccccc23)cc1 (stereo not drawn)	x	x	-8%	x	x	x
Cc1ccccc1-c1nc2ccccc2c(=O)n1C	7%	10%	u	-8%	3%	13
CC1OC(OC2CC[C@]3(C=O)[C@H]4[C@H](O)CC5(C)C(C6=CC(=O)OC6)CCC5(O)[C@@H]4CCC3(O)C2)C(O)C(O)C1O (stereo partly drawn)	x	x	-18%	x	x	x
O=C(Nc1ccc(Cl)cc1)OC1CN2CCC1CC2 (stereo not drawn)	-22%	-21%	u	-29%	-17%	-52*
O=C(C1CCOCC1)N1CCC2(CC1)NCc1ccccc1-n1ccnc12	x	x	16%	x	x	x
Cc1ccccc1-n1c(/C=C/c2ccccn2)nc2ccccc2c1=O	-26%	-5%	26%	23µM*	18µM*	-53*
COC(=O)C1=C(c2ccc3ccccc3c2)C[C@@H]2CC[C@H]1N2C(=O)NC(C)C	0%	5%	-6%	18µM*	u	-1
[O]=[Cd]	x	x	x	11%	-4%	x
CCOC(=O)c1cc2cc(OC)ccc2n1C1CCN(Cc2ccccc2)CC1	u	-26%	-66%	u	u	29
O=C(OCC1OC(n2cnc3c(N(C(=O)c4ccccc4)C(=O)c4ccccc4)ncnc32)C(O)C1F)c1ccccc1 (stereo not drawn)	u	u	13%	u	u	38
